# Structures can show the parent of a compound that is named as a salt.
# How the values were obtained:
# Settings in all cases: compound concentration in added solution (µM; 5 µl added to 20 µl cells): 10; 18 h
# [1] = test system: A431; experiment: LBPA endosome anti-LBPA integrated intensity (sum per cell), Z-score; higher = more LBPA staining
# Method in brief: (§1)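 Z-scores normalised in AcuityXpress are given for per-cell integrated LBPA or filipin intensity, measured whole-cell or within LBPA endosomes by MetaXpress segmentation. Cells (HeLa MZ or A431, 3,500 per well in 20 µl) were seeded onto 5 µl of 10 µM compound solution in duplicate 384-well imaging plates and fixed in 4% PFA after 18 h.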
# [2] = test system: HeLa MZ; experiment: as above
# Method in brief: as §1
# [3] = test system: A431; experiment: whole-cell filipin (free cholesterol) integrated intensity, Z-score; higher = more cholesterol staining
# Method in brief: as §1
# [4] = test system: HeLa MZ; experiment: as above
# Method in brief: as §1
# [5] = test system: A431; experiment: filipin (cholesterol) integrated intensity within LBPA endosomes, Z-score; higher = more cholesterol in LBPA endosomes
# Method in brief: as §1
# [6] = test system: HeLa MZ; experiment: as above
# Method in brief: as §1
Compound,LBPA endosome anti-LBPA integrated intensity (z-score) [1],LBPA endosome anti-LBPA integrated intensity (z-score) [2],whole-cell filipin (z-score) [3],whole-cell filipin (z-score) [4],filipin (z-score) [5],filipin (z-score) [6]
COc1cc2ncnc(Nc3ccc(F)c(Cl)c3)c2cc1OCCCN1CCOCC1 [Gefitinib],3.94,2.43,0.816,0.788,2.49,2.83
CN1CCCC(n2nc(Cc3ccc(Cl)cc3)c3ccccc3c2=O)CC1 (stereo not drawn) [Azelastine HCl],3.18,2.26,1.79,0.915,2.29,3.01
CN1C2CCCC1CC(NC(=O)c1nn(C)c3ccccc13)C2 (stereo not drawn) [Granisetron],0.179,1.05,0.826,0.449,-0.132,0.382
Nc1ccc(S(=O)(=O)NC(=O)c2ccccc2)cc1 [Sulfabenzamide],-0.476,-1.38,-0.453,-0.0901,-0.451,-0.401
Cc1cc(NS(=O)(=O)c2ccc(N)cc2)no1 [Sulfamethoxazole],-0.371,-0.141,-0.446,-0.158,-0.446,-0.3
Nc1nc(=S)c2ncn([C@@H]3O[C@H](CO)[C@@H](O)[C@H]3O)c2[nH]1 [Thioguanosine],-0.355,1.49,-1.06,-0.863,-0.656,-0.626
COc1ccc(C(=O)NCc2ccc(OCCN(C)C)cc2)cc1OC [Itopride],-0.646,-0.657,-0.844,-0.665,-0.581,-0.36
O=C(CCCN1CC=C(n2c(=O)[nH]c3ccccc32)CC1)c1ccc(F)cc1 [Droperidol],0.278,1.75,0.378,0.978,0.193,0.762
Nc1nc(N)c2nc(-c3ccccc3)c(N)nc2n1 [Triamterene],0.172,-1.01,-0.647,-1.14,-0.443,-0.487
OCCN1CCN(CC/C=C2/c3ccccc3Sc3ccc(Cl)cc32)CC1 [Zuclopenthixol hydrochloride],3.18,1.68,0.421,0.439,2.79,2.86
c1ccc(C2CN3CCSC3=N2)cc1 (stereo not drawn) [Tetramisole hydrochloride],-0.644,0.538,-0.603,-0.217,-0.702,-0.156
CC(C(=O)O)c1ccc2c(c1)[nH]c1ccc(Cl)cc12 (stereo not drawn) [Carprofen],-0.569,-1.21,-0.098,-0.307,-0.398,-0.538
O=S(=O)(O)c1cc(O)ccc1O [Ethamsylate],-0.297,0.237,0.0355,-0.226,-0.436,-0.57
Cc1c(Cl)cccc1Nc1ncccc1C(=O)O [Clonixin Lysinate],-0.476,-1.1,-0.0028,-0.353,-0.486,-0.62
CCN1CCN(C(=O)N[C@@H](C(=O)N[C@@H]2C(=O)N3C(C(=O)O)=C(CSc4nnnn4C)CS[C@H]23)c2ccc(O)cc2)C(=O)C1=O [Cefoperazone dihydrate],-0.512,-0.941,-0.712,-0.226,-0.522,-0.518
O=C(CCCCC(=O)Nc1c(I)cc(I)c(C(=O)O)c1I)Nc1c(I)cc(I)c(C(=O)O)c1I [Iodipamide],-0.326,-0.366,-0.456,-0.377,-0.385,-0.472
CC(=O)N(CC(O)CO)c1c(I)c(C(=O)NCC(O)CO)c(I)c(C(=O)NCC(O)CO)c1I (stereo not drawn) [Iohexol],-0.463,0.247,-0.643,-0.949,-0.508,-0.655
Nc1ccn([C@H]2CC[C@@H](CO)O2)c(=O)n1 [Zalcitabine],-0.426,-0.556,0.221,0.402,-0.388,-0.459
COc1ccc2c(c1)N(C[C@H](C)CN(C)C)c1ccccc1S2 [Methotrimeprazine maleat salt],2.94,1.48,1.03,-0.207,1.82,1.55
Nc1ccc(S(=O)(=O)Nc2ncccn2)cc1 [Sulfadiazine],-0.494,-0.985,-0.718,-0.987,-0.481,-0.62
CCN(CC)CCOC(=O)c1ccc(N)cc1 [Procaine hydrochloride],-0.324,0.381,-1.04,-0.86,-0.492,-0.418
Nc1ccc(C(=O)NCC(=O)O)cc1 [Aminohippuric acid],-0.53,-0.169,-0.32,-0.186,-0.48,-0.359
N=C(N)NC(=O)c1nc(Cl)c(N)nc1N [Amiloride hydrochloride dihydrate],-0.438,-0.561,-0.785,-0.475,-0.486,-0.551

# From the supplement of paper PMC6607015
